# Source: PubChem BioAssay AID1813 (Broad Institute, 2009)
# Out of some 300,000 compounds screened, about 2,500 (0.83%) were called active. The full list was thinned out, with actives kept by preference. A number with no mark means an inactive call. Cut-off read from the data, not from the text of the source: active = inhibition above about 60%; inconclusive = no clear call, values can overlap the other calls; inactive = below that.
# Test: 5' untranslated region of α-synuclein, MLPCN primary screen (AID 1813);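 note: H4 neuroglioblastoma cells stably carrying SNCA 5'UTR luciferase fusion; 0% = DMSO wells and 100% = positive control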
# Details: alpha-synuclein 5'UTR reporter, inhibitor activity; hits give high values; tested at 7.5 µM
row,Compound,inhibition
1,CN(CC(=O)O)S(=O)(=O)c1ccc2oc3ccccc3c2c1,-11.7%
2,CN1CN(C)c2ccc([N+](=O)[O-])c3cccc1c23,35.2%
3,CN(CC(=O)Nc1c(Cl)cccc1Cl)C(=O)c1ccncc1,8.69%
4,C/C(=N\NC(=O)Cc1ccc(Br)cc1)c1cccnc1,30.5%
5,Cc1ccc(-c2cn3cc([N+](=O)[O-])ccc3n2)cc1,22.1%
6,O=C1C(=O)N(CCCO)C(c2ccccc2)/C1=C(\O)c1ccc(Br)cc1 (configuration not stated),4.06%
7,CCN(CC)CCNCc1ccc(OCc2ccc(Cl)nc2)c(OC)c1,-27.5%
8,O=C(Oc1cccc(N2C(=O)C3C4c5ccccc5C(c5ccccc54)C3C2=O)c1)c1ccco1 (configuration not stated),2.5%
9,Cc1cccc(NC(=O)c2nc(S(=O)(=O)Cc3ccccc3)ncc2Cl)c1,84.8% (active)
10,CC(=O)N1c2ccc(S(=O)(=O)N3CCCC(C(=O)Nc4cccc(F)c4)C3)cc2CC1C (configuration not stated),4.33%
11,COc1ccc(CNC(=O)CSc2n[nH]c(N)n2)cc1OC,4.62%
12,CSc1nnc2ccc(-c3ccc(C)cc3)nn12,16.4%
13,COc1ccc(-c2cn3ccc(C)cc3n2)cc1,92.2% (active)
14,Cc1ccc(Nc2nc(Cl)c(C=O)s2)cc1,-26.4%
15,CCOC(=O)c1cnc(-n2nc(C)cc2C)nc1Nc1cccc(C(C)=O)c1,17.6%
16,Cc1ccc(CS(=O)(=O)c2ncc(Cl)c(C(=O)Nc3nnc(C)s3)n2)cc1,-37.4%
17,CSc1cc(C)n(-c2ccccc2C)c(=S)c1C(C)=O,-18%
18,OCCCNc1nc(-c2ccccc2)c2cc(Cl)ccc2n1,30.4%
19,O=[N+]([O-])/C=C/c1ccc2c(ccn2Cc2ccccc2)c1,84.5% (active)
20,COc1cc(NC(=O)C2=C(C)OCCS2)c(Cl)cc1C(=O)NCCN1CCN(C)CC1,-14%
21,CC(=O)c1c(C)[nH]c(C(=O)COC(=O)c2cccc(S(=O)(=O)N(C)c3ccccc3)c2)c1C,-1.07%
22,CC1CC(C)CN(C(=O)C2CC(=O)N(c3ccc(F)cc3)C2)C1 (configuration not stated),10.4%
23,COc1ccc(CN2[C@@H](CC(=O)O)c3cc(F)ccc3S2(=O)=O)cc1,-3.17%
24,COc1ccc(C(=O)c2c3ccc([N+](=O)[O-])cc3[n+]([O-])n2CCCN)cc1,63.1% (active)
25,CCOc1ccc(CC(=O)NCCS(=O)(=O)N2CCN(c3ccccc3)CC2)cc1,13.9%
26,CN1C(=O)[C@H]2[C@@H](C3CC3)N3C(=O)CN(Cc4ccccc4)C(=O)[C@@]3(C)[C@H]2C1=O,-12.7%
27,CC1CN/C(=C\C(=O)c2ccc(Br)cc2)C(=O)N1 (configuration not stated),62% (active)
